FUS yeast rescue = rescues growth of FUS-expressing yeast. S. cerevisiae FUS-expressing, growth rescue, OD600, 24 h. Potency, µM (doses to about 76.6 µM), hits mostly activators. hit rate 0.24% among 390,000. AID 1347120;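 note: plate controls were DMSO vehicle for no effect and reference control for full effect; nearly all actives have a fitted effect of over 55% in size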
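Absorbance at 600 nm, taken 24hr after compound addition, measured rescue of FUS-yeast growth at 30C. Induction used 2% galactose with seeding at OD 0.005. Controls: CP55940 from 92uM final, DMSO only.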
Abeta rescue = compounds reversing amyloid beta toxicity in yeast; yeast expressing A-beta42, growth rescue, OD600, 48 h; response scale: 0% DMSO, 100% iron-clioquinol control; hit rate 0.063% among 410,000; Potency, µM (series often up to 46.1 µM), hits mostly activators; AID 1347071; note: nearly all actives have a fitted effect of over 55% in size
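Yeast A-beta toxicity model in growth medium with pinned compounds, 48 h at 30 C; growth read as absorbance at 600 nm. Normalized to FeCl3/clioquinol equimolar mix (positive) and DMSO (negative).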
Mito fusion act = blocks mitochondrial division or promotes mitochondrial fusion | S. cerevisiae fusion-defective mutant growth rescue, CellTiterGlo 48 h | Potency, µM (series often up to 46.1 µM), without a hit: at the top dose growth rescue (activation), most hits filed as activators | hit rate 0.23% among 320,000; note: % of control where 0% means no effect; nearly all actives have a fitted effect of over 45% in size
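Read-out: ATP-based luminescence (CellTiterGlo, 10 min ambient) reporting growth of fusion-defective ts yeast after 48 hours at 37C on glycerol/ethanol YPEG medium in the presence of compound.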
aSyn yeast inh = inhibitors of alpha-synuclein toxicity in yeast. hit rate 0.14% among 370,000. AID 652106. Yeast expressing alpha-synuclein, growth rescue, BacTiter-Glo, 24 h. Potency, µM (doses to about 46.1 µM), inactives show at the highest dose growth rescue (activation), usual class: activators; note: % of control where 0% means no effect; nearly all actives have a fitted effect of over 65% in size
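Rescue of yeast growth: cells expressing toxic alpha-synuclein, induced in galactose at OD600 0.02, incubated with compound 24 h at 30 C. ATP luminescence quantified growth; inhibitors of toxicity appear as activators.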
TDP43 rescue = TDP-43 toxicity inhibition in yeast | TDP-43 expressing yeast growth rescue, BacTiter-Glo, 24 h | Potency, µM (series often up to 46.1 µM), for inactives: top-dose growth rescue (activation), actives largely listed as activators | hit rate 1.8% among 410,000 | AID 652104; note: % of control where 0% means no effect; nearly all actives have a fitted effect of over 50% in size
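Readout is BacTiter-Glo luminescence of cell growth, so inhibitors register as activators. TDP-43-expressing yeast at OD600=0.02 in galactose medium, after raffinose pregrowth to mid-log, were incubated with compound for 24 hr at 30 deg C.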
Active calls of the source: *; i = inactive; ? = inconclusive; nt = no result shown; [ ] = remark or other dose. This is a sample that favours compounds with a hit; in the whole collection about 2.2% have one here. Calls come from the whole dose curve; as a rule, active = well fitted curve in the direction sought with a large enough effect; inconclusive = small, poorly fitted or top-dose-only effect, or another doubt; inactive = no such curve, though single readings can be large; an effect the other way counts as inactive or inconclusive. Potency is the fitted concentration of half-maximal effect.

SMILES | FUS yeast rescue | Abeta rescue | Mito fusion act | aSyn yeast inh | TDP43 rescue
COc1ccccc1OCCn1cc(/C=N/NC(=O)c2ccncc2)c2ccccc21 | i | i | 7% | 10% | 13µM*
COc1cccc2c1C(=N)c1c(O)c3c(c(O)c1C2=O)CC(O)(C(C)=O)CC3OC1CC(N)C(O)C(C)O1 (stereo not drawn) | nt | i | nt | -39% | -63%
COc1ccc(NC(=O)NCCn2nnc3cc(S(=O)(=O)N(C)C)ccc32)cc1 | i | i | nt | nt | 8%
COc1c(F)cccc1C1=CC(=O)C[C@H](c2ccc3c(c2)OCO3)C1 | i | i | ? | 10% | 22µM*
COC(=O)c1ccc2c(C)c(C(C)(C)O)[nH]c2c1 | i | i | 5% | 8% | 15%
Cc1cccc(C)c1NC(=S)N(Cc1ccccc1)Cc1cccs1 | i | i | 6% | 23% | 35µM*
C=C(C)COc1ccc(-c2nc(N)ncc2-c2ccc(Br)cc2)c(O)c1 | i | i | -35% | -43% | 20µM*
Cc1ccccc1NC(=O)CN1C(=O)CCn2nc(-c3cccn3C)cc21 | i | i | nt | nt | 25%
COc1ccc(-c2csc(C(O)c3cccnc3)n2)cn1 (stereo not drawn) | i | i | nt | 7% | ?
Cn1c(SCC(=O)Nc2ccc(Cl)cc2F)nnc1-c1ccco1 | i | i | 5% | 2.8µM* | 22%
Clc1ccc(C2=Nn3c(nnc3-c3n[nH]c4c3CCC4)SC2)cc1 | i | i | 13% | -4% | -12%
C=CCC12C=C(OC)C(=O)C(C1=O)C(c1ccc(OC)cc1)C2C (stereo not drawn) | i | nt | nt | nt | nt
O=C1CC(c2ccc(Cl)c([N+](=O)[O-])c2)c2ccc3ccccc3c2N1 (stereo not drawn) | i | i | 13µM* | 6% | 29%
COc1ccc(-c2csc(NC(=O)Cc3ccccc3F)n2)cc1OC | i | i | 26% | -36% | ?
COc1ccc(CCNC(=O)c2ccc3c(c2)N(Cc2c(F)cccc2Cl)C(=O)CS3)cc1OC | i | i | 0% | nt | 6%
Cc1cc(F)ccc1NS(=O)(=O)c1c(C)nc2scc(C)n2c1=O | i | i | -2% | -8% | 20µM*
Fc1ccc(COc2ccc(C(=S)N3CCCC3)cc2)cc1 | i | ? | -13% | -16% | 13µM*
Cc1ccc(C2(C)NC(=O)N(CC(=O)N3c4ccccc4NC(=O)CC3C)C2=O)cc1 (stereo not drawn) | i | i | 0% | 3.5µM* | -5%
COc1ccccc1C(=O)NCCSc1c(C)[nH]c2ccccc12 | i | ? | nt | nt | 32µM*
Cc1ccccc1CS(=O)(=O)c1ncc(Cl)c(C(=O)Nc2nnc(C(C)C)s2)n1 | i | i | nt | nt | 11µM*
CCOc1ccc(OC(=O)c2cccnc2)cc1 | i | i | -2% | 0% | 16µM*
COc1cccc(/C=C/c2ccc3cccc(O)c3n2)c1 | i | ? | 4% | 18µM* | ?
COc1ccc(CNC(=O)CSCc2cnn(-c3ccccc3)c2-n2cccc2)cc1 | i | i | 6% | 11% | ?
CC1=C(C(=O)N(C)C)CC(CC(=O)NCc2cccc3ccccc23)C(=O)N1Cc1ccc(C(C)(C)C)cc1 (stereo not drawn) | ? | i | nt | 6% | 0%
CCOc1ncccc1C(=O)Nc1ccc(Cl)cc1 | i | i | 15% | -6% | 11µM*
SMILES | FUS yeast rescue | Abeta rescue | Mito fusion act | aSyn yeast inh | TDP43 rescue
Nc1ccc(N2CCN(c3ccc(Cl)c(Cl)c3)CC2)cc1 | nt | i | 13µM* | 12% | 8.9µM*
COc1ccc(-c2csc(N3CCN(C(=O)c4ccco4)CC3)n2)cc1 | i | i | -2% | -15% | 20µM*
CCC1Nc2ncnc(N3CCc4ccccc4C3)c2N(Cc2ccc(Cl)cc2)C1=O (stereo not drawn) | ? | i | nt | 17% | 7%
CCOC(=O)c1cccc(NC(=O)CN(C)S(=O)(=O)c2cc3ccccc3s2)c1 | i | nt | nt | nt | nt
CCCCN1CCS(=O)(=O)N(Cc2cn(Cc3ccccc3Br)nn2)C(C(=O)OC)C1 (stereo not drawn) | i | nt | nt | nt | nt
COc1cccc(C(O)c2nc(-c3ccccc3OC)cs2)c1 (stereo not drawn) | i | i | nt | ? | 22µM*
Clc1cccc(CSc2nnc(-c3ccccn3)n2Cc2ccco2)c1 | ? | i | 30% | 8% | 20µM*
O=C1C(Cl)=C(Nc2ccccc2O)C(=O)N1c1ccccc1 | i | i | -4% | -1% | 35µM*
O=C(O)CSc1ncnc2c1oc1ccccc12 | i | i | 1% | 0% | -14%
S=C(NCc1ccccn1)Nc1ccc(Br)cc1Cl | i | ? | 8% | 3% | 13µM*
COc1ccc(C=C(c2nc3ccccc3s2)c2nc3ccccc3s2)cc1O | ? | i | ? | 22% | ?
CCN(CC)C(=O)CSCc1cnn(-c2ccccc2)c1-n1cccc1 | i | i | -2% | 1% | 18µM*
COc1ccc(C(C)(O)c2nc(-c3cccc(C#N)c3)cs2)cc1 (stereo not drawn) | i | i | nt | ? | 7%
CN(C)c1ccc(C(=O)Nc2c(C(=O)NC(C)(C)C)oc3ccccc23)cc1 | i | i | nt | nt | 15%
COc1cc(C(=O)NCCSc2c(C)[nH]c3ccccc23)cc(OC)c1OC | i | i | nt | nt | 23%
S=C(NCCc1ccccc1)Nc1ccc(N2CCCCC2)cc1 | i | 8.9µM* | -44% | -9% | 30%
CCOC(=O)c1ccc(NC(=O)Cn2nc(C)c3nn(-c4ccc(Cl)cc4)c(C)c3c2=O)cc1 | i | i | nt | nt | -6%
Oc1c(N=NC(=S)Nc2ccccc2F)c2ccccc2n1Cc1ccccc1Cl | i | i | -4% | 4% | ?
COc1cccc(NC(=O)CN2CCSc3ccccc32)c1 | i | i | -2% | 12% | 22µM*
O=C1c2ccccc2NC(c2c(Cl)cccc2Cl)N1Cc1ccccc1 (stereo not drawn) | i | i | 11% | -10% | 25µM*
COc1ccc(C2Nc3ccccc3C(=O)N2c2cccc3ccccc23)cc1COc1c(C)cccc1C (stereo not drawn) | nt | nt | nt | 4% | nt
CN1/C(=C/C(=O)CSc2ccccc2C(=O)O)C(C)(C)c2ccccc21 | i | ? | 3% | 9% | 20µM*
COC(=O)c1cn(CCOc2ccccc2OC)c2ccccc12 | i | i | 3% | 15% | ?
CC1CC(C)(C)N(C(=O)NC2CCCCC2)c2ccccc21 (stereo not drawn) | nt | i | 0% | -8% | 14µM*
O=C(CSCC(=O)N1CCCc2ccccc21)Nc1nc(-c2ccccc2)cs1 | ? | i | 18µM* | -17% | 11µM*
Cc1ccc(NC(=O)Cn2ncn3c(cc4ccccc43)c2=O)cc1C | i | i | nt | nt | 25%
COc1ccc(CNC(=O)c2ccc(Sc3ccc(Cl)cc3)c(NC(C)=O)c2)c(OC)c1 | i | i | nt | nt | 22µM*
O=S(=O)(Nc1cccc2cccnc12)c1cccs1 | nt | nt | nt | 22µM* | nt
c1ccc(CSc2nnc(-c3cccs3)n2Cc2ccco2)cc1 | i | i | 23% | 13% | 18µM*
CCOC(=O)c1c(N)sc2c1CCC1C(=O)N(C3CCCCC3)C(=O)C21 (stereo not drawn) | 28µM* | i | 11% | 0% | -15%
